We go through 40 compounds from PubChem BioAssay (EPA / NIEHS).

SMILES strings stand for the structures. Results filed as inconclusive are left out. The source made the active and inactive calls. Rule for the calls: active = hit-call score of the fitted dose curve at least 0.9, where 1 is the maximum; inconclusive = response in the unintended direction; inactive = score below 0.9.

Chain of Estrogen receptor (Homo sapiens) (P03372 whole entry, looked up, the tested form may be a part): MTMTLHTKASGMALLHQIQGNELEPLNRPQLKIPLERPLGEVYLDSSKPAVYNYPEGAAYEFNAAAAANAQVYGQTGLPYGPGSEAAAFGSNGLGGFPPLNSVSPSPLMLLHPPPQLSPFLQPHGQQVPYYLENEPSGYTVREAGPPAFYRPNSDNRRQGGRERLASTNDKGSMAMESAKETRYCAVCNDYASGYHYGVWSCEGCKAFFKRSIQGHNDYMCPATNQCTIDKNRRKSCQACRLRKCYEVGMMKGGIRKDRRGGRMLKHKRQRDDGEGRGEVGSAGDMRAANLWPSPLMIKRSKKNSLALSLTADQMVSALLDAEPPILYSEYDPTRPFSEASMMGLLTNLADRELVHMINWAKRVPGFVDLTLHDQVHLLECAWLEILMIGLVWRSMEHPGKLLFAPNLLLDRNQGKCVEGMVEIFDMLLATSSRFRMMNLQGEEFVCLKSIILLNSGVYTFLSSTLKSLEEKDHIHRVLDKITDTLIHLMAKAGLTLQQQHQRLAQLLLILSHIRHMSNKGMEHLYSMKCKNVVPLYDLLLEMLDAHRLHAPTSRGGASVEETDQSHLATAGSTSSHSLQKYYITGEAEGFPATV

In the test the target is Estrogen receptor (Homo sapiens) (UniProt P03372). In words: OT_ER_ERaERa_0480: Odyssey Thera (OT) 8-hour HEK293T Protein-Complementation Assay for Estrogen Receptor-alpha/-alpha Homodimer (AID 2283351).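 Note: rise in fluorescence from reassembled reporter fragments on ERα LBD homodimer in nucleus or whole cell.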 As for the experimental part:
OT_ER_ERaERa_0480 is a cell-based assay that uses HEK293T, a human kidney cell line, with measurements taken at 8 hours after chemical dosing in a 384-well plate.OT_ER_ERaERa_0480 is one of one assay component(s) measured or calculated from the OT_ER_ERaERa_0480 assay. It is designed to make measurements of protein fragment complementation, a form of binding reporter, as detected with fluorescence intensity signals by Protein-fragment Complementation technology.Data from the assay component OT_ER_ERaERa_0480 was analyzed into 1 assay endpoint. This assay endpoint, OT_ER_ERaERa_0480, was analyzed in the positive analysis fitting direction relative to DMSO as the negative control and baseline of activity. Using a type of binding reporter, measures of receptor for gain-of-signal activity can be used to understand the binding at the pathway-level as they relate to the gene ESR1. Furthermore, this assay endpoint can be referred to as a primary readout, because the performed assay has only produced 1 assay endpoint. To generalize the intended target to other relatable targets, this assay endpoint is annotated to the nuclear receptor intended target family, where the subfamily is steroidal.
Protein-fragment complementation assay, or PCA, is a method for the identification and quantification of protein-protein interactions. In the PCA, the proteins of interest ("bait" and "prey") are each covalently linked to fragments of a third protein (e.g. DHFR, which acts as a "reporter"). Interaction between the bait and the prey proteins brings the fragments of the reporter protein in close proximity to allow them to form a functional reporter protein whose activity can be measured. The OT ER alpha / ER alpha assay is a homodimer PCA of the ligand binding domain (amino acids 310-547) of human ER alpha stably expressed in HEK293T cells. […] Fluorescent signal in the basal state of the assay is very low and is primarily punctuate and cytoplasmic. Modulation of this assay is quantified as an increase in mean fluorescence intensity in the nucleus (for agonists) or in the nucleus and cytoplasm (antagonists) relative to vehicle controls, and can be quantified on a high content imaging device or a laser scanning cytometer. The latter instrument is favored for this assay because of the rapid mode of data acquisition, the ability to acquire data from the entire cell population in a well (as opposed to a fraction of the well on the high content devices) and the larger dynamic range typically achieved with this instrument. To assess sensitivity of the ER alpha/ER alpha LBD assay to ligand, cells were treated with the ER agonist 17 beta-estradiol (E2) in 10-point concentration- response format for 8 hours and monitored response on a laser scanning plate cytometer (Acumen eX3; TTP Lab Tech).
Consider `Nc1c(Cl)c(Cl)nc(C(=O)O)c1Cl`, for which the call was inactive.

On to `CCCN(CC)CC1COC2(CCC(C(C)(C)C)CC2)O1` (stereo not given), for which the compound was called inactive.

Regarding `O=C1C2CC=CCC2C(=O)N1SC(Cl)(Cl)Cl` (stereo not given), the outcome was inactive.

Turning to `OC(c1ccc(Cl)cc1)(c1ccc(Cl)cc1)C(Cl)(Cl)Cl`, the call was inactive.

As for `CCCCC(O)(Cn1cncn1)c1ccc(Cl)cc1Cl` (stereo not given), the result was inactive.

With `COP(=S)(OC)Oc1ccc([N+](=O)[O-])c(C)c1`, the call was inactive.

For the compound `COCc1cnc(C2=NC(C)(C(C)C)C(=O)N2)c(C(=O)O)c1` (stereo not given), the result was inactive.

As for `CN/C(=N\[N+](=O)[O-])NCc1cnc(Cl)s1`, the call was inactive.

Regarding `COCC(C)N(C(=O)CCl)c1c(C)csc1C` (stereo not given), the outcome was inactive.

As to `COP(=S)(OC)SCn1nnc2ccccc2c1=O`, the call was inactive.

Consider `Nc1c(Cl)c(F)nc(OCC(=O)O)c1Cl`, for which the call was inactive.

As for `CCNP(=S)(OC)O/C(C)=C/C(=O)OC(C)C` (stereo not given), the result was inactive.

Turning to `CC(C)=CC1C(C(=O)OCc2coc(Cc3ccccc3)c2)C1(C)C` (stereo not given), the call was inactive.

As for `O=P(O)(O)CCCl`, the compound was called inactive.

`CS(=O)(=O)c1ccc(C(=O)C2C(=O)CCCC2=O)c([N+](=O)[O-])c1`: the compound was classed as inactive.

Turning to `CCN(CC)c1nc(C)cc(OP(=S)(OC)OC)n1`, the compound was called inactive.

Consider `O=c1n(Cl)c(=O)n(Cl)c(=O)n1Cl`, for which the outcome was inactive.

As for `COP(=O)(OC)O/C(C)=C/C(=O)N(C)C`, the compound was called inactive.

As for `Clc1cccc(C(Cl)(Cl)Cl)n1`, the compound was called inactive.

Regarding `Cc1ccc(N=CN(C)C=Nc2ccc(C)cc2C)c(C)c1`, the compound was called inactive.

As for `CCOP(=S)(OCC)Oc1nc(Cl)n(C(C)C)n1`, the call was inactive.

`COC(=O)N(C(=O)N1CO[C@@]2(C(=O)OC)Cc3cc(Cl)ccc3C2=N1)c1ccc(OC(F)(F)F)cc1`: the compound was classed as inactive.

`Cc1cc(C)nc(Nc2ccccc2)n1`: the result was inactive.

In the case of `Cn1c(-c2ccccc2)cc(-c2ccccc2)[n+]1C`, the compound was classed as inactive.

Consider `O=C(O)c1c(Cl)ccc2cc(Cl)cnc12`, for which the outcome was inactive.

In the case of `N#Cc1c[nH]cc1-c1cccc2c1OC(F)(F)O2`, the compound was called inactive.

As to `Clc1nc(Cl)nc(Nc2ccccc2Cl)n1`, the compound was classed as inactive.

In the case of `Cc1nc(N(C)C)nc(OC(=O)N(C)C)c1C`, the compound was classed as inactive.

For the compound `COC(=O)c1c(C(F)F)nc(C(F)(F)F)c(C2=NCCS2)c1CC(C)C`, the result was inactive.

Turning to `N#Cc1c(Cl)cccc1Cl`, the call was inactive.

In the case of `CCOc1nc(F)cc2nc(S(=O)(=O)Nc3c(Cl)cccc3Cl)nn12`, the result was inactive.

Turning to `COC(=O)NC(=S)Nc1ccccc1NC(=S)NC(=O)OC`, the result was inactive.

As for `CCCCOCN(C(=O)CCl)c1c(CC)cccc1CC`, the result was inactive.

As for `CS(=O)(=O)c1cc(C(F)(F)F)ccc1C(=O)c1cnoc1C1CC1`, the compound was called inactive.

`C=C(C)CN(CC)c1c([N+](=O)[O-])cc(C(F)(F)F)cc1[N+](=O)[O-]`: the call was inactive.

Regarding `CCOP(=O)(OCC)Oc1nc(Cl)c(Cl)cc1Cl`, the compound was classed as inactive.

Turning to `CC(C)N1C(=O)N(c2ccccc2)CSC1=NC(C)(C)C`, the call was inactive.

With `CC1(C)CCC(=Cc2ccc(Cl)cc2)C1(O)Cn1cncn1` (stereo not given), the outcome was inactive.

`CNC(=O)Oc1cccc2ccccc12`: the compound was called inactive.

`CCC(C)n1c(=O)[nH]c(C)c(Br)c1=O` (stereo not given): the result was inactive.
